Here are results for 40 compounds from PubChem BioAssay (NCI).

Structures are written as SMILES. The panel holds about 83,000 compounds, 20% with a hit somewhere; the sample as a whole holds those more often.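 Treatment: one concentration, 48 hours, 96-well format. Scoring: percent growth, with anything below 10 considered active.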 A number with no mark means an inactive call. The source made the active and inactive calls.

For this assay, the system named is HS 578T breast. As to the kind of experiment: NCI-60 one-dose screen, 48 h (100 = growth as untreated, 0 = no growth, -100 = all killed). As to conditions: 10 µM. The procedure:
Growth inhibition of the HS 578T human tumor cell line is measured as a screen for anti-cancer activity. Cells are grown in 96 well plates and exposed to the test compound for 48 hours. Compounds are tested at a single concentration, which is 10^-5 M for most compounds. The reported endpoint is percent growth (GI% or GIPRCNT), where numbers from 0 - 100% represent growth inhibition, and numbers from -100% - 0 represent cell death. For example, a value of 40 represents 60% growth inhibition. A value of 0 means no net growth occurred over the course of the experiment. A value of -40 indicates 40% of cells at the beginning of the experiment died by the end of the experiment. A value of -100 means all cells are dead at the end of the experiment.
NCI-60 Human Tumor Cell Lines Screen was performed using the standard one-dose NCI protocol, which is described in more detail at https://dtp.cancer.gov/discovery_development/nci-60/default.htm.
Compounds with GIPRCNT values below 10 were considered active. Activity score was based on GIPRCNT using the following formula: […]
Score is 0 for GIPRCNT values of 100 or above, 50 for GIPRCNT values of 0, and 100 for GIPRCNT values of -100.
As to `CC12CCC3(CCC(=O)NCCCNc4ccnc5cc(Cl)ccc45)[C@@](C)(OO[C@]3(C)O1)O2`, the growth is 11.4%. The figure for `C[C@H]1[C@H](OC(=O)CCC(=O)N(CCCc2cn(-c3ccc([N+](=O)[O-])cc3)nn2)CCNc2ccnc3cc(Cl)ccc23)O[C@@H]2OC3(C)CC[C@H]4[C@H](C)CC[C@@H]1[C@@]24OO3` is 52.8%; for `CN(C)CCc1cn(C2CCC2)c2cccc(O)c12` it is 47.7%. The figure for `C=CCN=C([Se])NC(=O)c1ccc2c(c1)OCO2` is 99.3%; for `CC[C@]12C=CCN3CC[C@@]4(c5ccc(OC)cc5N(C)[C@H]4[C@@](O)(C(=O)OC)[C@@H]1OC(=O)CCC[P+](c1ccc(C)cc1)(c1ccc(C)cc1)c1ccc(C)cc1)[C@@H]32` it is -60.3% (active); for `Cc1c2oc3c(C)ccc(C(=O)N[C@@H]4C(=O)N[C@H](C(C)C)C(=O)N5CCC[C@H]5C(=O)N(C)CC(=O)N(C)[C@@H](C(C)C)C(=O)OC4C)c3nc-2c(C(=O)N[C@@H]2C(=O)N[C@H](C(C)C)C(=O)N3CC(=O)C[C@H]3C(=O)N(C)CC(=O)N(C)[C@@H](C(C)C)C(=O)OC2C)c(N)c1=O` (stereo not given in full) it is 5.64% (active). The figure for `CC(C)C[C@H](NC(=O)CNC(=O)C[C@H]1O[C@@H]2OC3(C)CC[C@H]4[C@H](C)CC[C@@H]([C@H]1C)[C@@]24OO3)B(O)O` is 7.9% (active).

For the compound `C=CC[Se]C(=O)c1ccc(C(=O)[Se]CC=C)s1`, the growth was -22.1% (active). Take `C#CCCCN(CCNc1ccnc2cc(Cl)ccc12)C(=O)CCC(=O)O[C@@H]1O[C@@H]2OC3(C)CC[C@H]4[C@H](C)CC[C@@H]([C@H]1C)[C@@]24OO3`: the growth was 44.1%.

`COP(=O)(CC(F)(F)C(F)(F)F)OC`: the growth was 75.3%. The figure for `C[C@H]1[C@@H](CC(=O)N[C@@H](Cc2coc3ccccc23)B(O)O)O[C@@H]2OC3(C)CC[C@H]4[C@H](C)CC[C@@H]1[C@@]24OO3` is -4.2% (active); for `C[C@H]1[C@H](OC(=O)CCC(=O)N(CCCc2cn(-c3ccc(C#N)cc3)nn2)CCNc2ccnc3cc(Cl)ccc23)O[C@@H]2OC3(C)CC[C@H]4[C@H](C)CC[C@@H]1[C@@]24OO3` it is 43%; for `CC1=C(C=O)C2=C(C)C3(CC3)[C@@](C)(O)C(=O)C2=C1` it is 36.3%.

As for `CC[C@]12C=CCN3CC[C@@]4(c5ccc(OC)cc5N(C)[C@H]4[C@@](O)(C(=O)OC)[C@@H]1OC(=O)CCCC[P+](c1ccc(C)cc1)(c1ccc(C)cc1)c1ccc(C)cc1)[C@@H]32`, the growth was -69.9% (active).

As for `CC[C@]12C=CCN3CC[C@@]4(c5ccc(OC)cc5N(C)[C@H]4[C@@](O)(C(=O)OC)[C@@H]1OC(=O)CCC[P+](C1CCCCC1)(C1CCCCC1)C1CCCCC1)[C@@H]32`, the growth was -33% (active).

In the case of `CC12OOC(C)(OO1)C2CCC(=O)NCCCNc1ccnc2cc(Cl)ccc12` (stereo not given), the growth is 103%.

With `COC(=O)CCn1c(-c2ccc(-n3cc(-c4ccc(O[C@H]5O[C@@H]6OC7(C)CC[C@H]8[C@H](C)CC[C@@H]([C@H]5C)[C@@]68OO7)cc4)nn3)cc2)nc2ccccc21`, the growth is 30.3%. The figure for `CC[C@]12C=CCN3CC[C@@]4(c5ccc(OC)cc5N(C)[C@H]4[C@@](O)(C(=O)OC)[C@@H]1OC(=O)CCC[P+](c1ccc(F)cc1)(c1ccc(F)cc1)c1ccc(F)cc1)[C@@H]32` is 19.1%; for `CC12OOC(C)(OO1)C2CCC(=O)OCCNc1ccnc2cc(Cl)ccc12` (stereo not given) it is 95.2%; for `CC[C@@]12CC(C(=O)OC)=C3Nc4cc5c(cc4[C@@]34CCN(C[C@H]3O[C@H]31)[C@@H]24)[C@@H]1[C@H](O5)[C@@H](O)[C@@]2(CC)CC(C(=O)OC)=C3Nc4cc(OC)ccc4[C@@]34CCN1[C@@H]24` it is -6.21% (active). `COC(=O)C[C@](O)(CCC(C)C)C(=O)O[C@@H]1C(OC)=C[C@]23CCCN2CCc2cc4c(cc2[C@H]13)OCO4`: the growth is -22.2% (active).

Consider `CC[C@]12C=CCN3CC[C@@]4(c5ccc(OC)cc5N(C)[C@H]4[C@@](O)(C(=O)OC)[C@@H]1OC(=O)CCCC[P+](c1ccc(OC)cc1)(c1ccc(OC)cc1)c1ccc(OC)cc1)[C@@H]32`, for which the growth is -67.5% (active). As for `CC1=C(CCC=O)C2=C(C)C3(CC3)[C@@](C)(O)C(=O)C2=C1`, the growth was -8.94% (active). Take `CC1=C2C(=C[C@@](C)(COP(=O)(Oc3ccccc3)Oc3ccccc3)[C@@H]2O)C(=O)[C@@](C)(O)C12CC2`: the growth is -25.2% (active). The figure for `CC(=C\C(=O)Oc1ccc2c3c1OC1C(O)CCC4(O)C(C2)N(CC2CCC2)CCC314)/C=C1\CCCc2ccccc21` (stereo not given) is 59.8%; for `CCOP(=O)(CC(F)(F)C(F)(F)F)OCC` it is 82.2%. Take `CC1=C(COCCOC(=O)c2ccc(S(=O)(=O)F)cc2)C2=C(C)C3(CC3)[C@@](C)(O)C(=O)C2=C1`: the growth is -12.9% (active). With `COCCOCCOCCOc1ccc(-n2cc(-c3ccc(O[C@H]4O[C@@H]5OC6(C)CC[C@H]7[C@H](C)CC[C@@H]([C@H]4C)[C@@]57OO6)cc3)nn2)cc1`, the growth is 43.9%. The figure for `C[C@H]1[C@@H](Oc2ccc(-c3cn(-c4ccnc5cc(Cl)ccc45)nn3)cc2)O[C@@H]2OC3(C)CC[C@H]4[C@H](C)CC[C@@H]1[C@@]24OO3` is 32.5%; for `O=C(NCCCCC(c1ccc(F)cc1)c1ccc(F)cc1)Nc1ccc([N+](=O)[O-])c(C(F)(F)F)c1` it is -3.33% (active). The figure for `COC(=O)C[C@](O)(CCCC(C)C)C(=O)O[C@H]1C(OC)=C[C@@]23CCCN2CCc2cc4c(cc2[C@@H]13)OCO4` is -4.94% (active); for `C#CC[Se]C(=O)c1ccc(C(=O)[Se]CC#C)s1` it is 92.4%; for `C[C@H]1[C@H](OC(=O)CCC(=O)Nc2cnccn2)O[C@@H]2OC3(C)CC[C@H]4[C@H](C)CC[C@@H]1[C@@]24OO3` it is 29.2%.

Turning to `COCCOCCOCCOc1ccc(-n2cc(CCCN(CCNc3ccnc4cc(Cl)ccc34)C(=O)CCC(=O)O[C@@H]3O[C@@H]4OC5(C)CC[C@H]6[C@H](C)CC[C@@H]([C@H]3C)[C@@]46OO5)nn2)cc1`, the growth is 34.9%. The figure for `COC(=O)C[C@](O)(CCC(C)C)C(=O)O[C@H]1C(OC)=C[C@@]23CCCN2CCc2cc4c(cc2[C@@H]13)OCO4` is -25.8% (active). The figure for `CC12OOC(C)(OO1)C2CCC(=O)NCCNc1ccnc2cc(Cl)ccc12` (stereo not given) is 99.8%.

As to `COc1cc2cc(C(=O)N3C[C@@H](CCl)c4c3cc(OC(=O)N3CCN(C)[C@@H]5CSSC[C@H]53)c3ccccc43)[nH]c2c(OC)c1OC`, the growth was -36% (active). The figure for `COc1cc(OC)c(S(=O)(=O)N(CCCl)CCCl)cc1C(=O)/C=C/c1ccc(C)cc1` is 56.8%.

Regarding `O=C(NC([Se])=NC1CCCCC1)c1ccc2c(c1)OCO2`, the growth was 60.8%. `CCOC(=O)C1=C(Nc2ccccc2)C(=O)OC12C(=O)Nc1ccccc12` (stereo not given): the growth was 106%.
